# The list is not random: actives were taken first. Their share in the collection is about 2.2%.
# Abeta yeast res: qHTS for compounds that reverse cellular toxicity of Amyloid beta (A-beta) peptide in yeast: Primary Screen; Potency, µM (doses to about 46.1 µM), usual class: activators; AID 1347071, 2019; yeast expressing A-beta42, growth rescue, OD600, 48 h; response scale: 0% DMSO, 100% iron-clioquinol control; hit rate 0.063% among 410,000; also: nearly all actives have a fitted effect of over 55% in size
#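 Growth rescue measured by 600 nm absorbance after 48 h yeast culture at 30 C with compound. Values normalized between DMSO and an equimolar ferric chloride plus clioquinol control.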
# TDP-43 yeast inh: qHTS of TDP-43 Inhibitors; Potency, µM (doses to about 46.1 µM), for the others: at the highest dose growth rescue (activation), most hits filed as activators; TDP-43 expressing yeast growth rescue, BacTiter-Glo, 24 h; hit rate 1.8% among 410,000; also: % of control where 0% means no effect; nearly all actives have a fitted effect of over 50% in size
#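 In this qHTS, compounds that restore growth of yeast expressing TDP-43 appear as activators. Cells (OD600=0.02, galactose medium, raffinose-pregrown) are incubated with compound 24 hr at 30 deg C and growth is quantified by BacTiter-Glo.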
# aSyn yeast inh: qHTS of alpha-syn Inhibitors | AID 652106, 2013 | Potency, µM (doses to about 46.1 µM), inactives show at the top dose growth rescue (activation), usual class: activators | hit rate 0.14% among 370,000 | Yeast expressing alpha-synuclein, growth rescue, BacTiter-Glo, 24 h; also: % of control where 0% means no effect; nearly all actives have a fitted effect of over 65% in size
#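 Galactose-induced alpha-syn yeast (OD600=0.02, raffinose-pregrown) + pinned cpd, 24 hr, 30 deg C; growth by BacTiter-Glo luminescence. Growth restoration scores as activation.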
# Mito fusion yeast: qHTS Assay for Small Molecule Inhibitors of Mitochondrial Division or Activators of Mitochondrial Fusion; S. cerevisiae fusion-defective mutant growth rescue, CellTiterGlo 48 h; Potency, µM (titrated, usually from 46.1 µM), for the others: top-dose growth rescue (activation), hits mostly activators; hit rate 0.23% among 320,000; also: % of control where 0% means no effect; nearly all actives have a fitted effect of over 45% in size
#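 Luminescent cell viability in 1536-well qHTS format served as the measure of rescued growth in ts fusion-mutant S. cerevisiae cultured on non-fermentable YPEG for 48 hours at 37C.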
# FUS yeast rescue: qHTS for Suppressors of FUS Proteinopathy: Primary screen using FUS-linked yeast assay. Potency, µM (doses to about 76.6 µM), most hits filed as activators. AID 1347120, 2019. hit rate 0.24% among 390,000. S. cerevisiae FUS-expressing, growth rescue, OD600, 24 h;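 also: plate controls were DMSO vehicle for no effect and reference control for full effect; nearly all actives have a fitted effect of over 55% in size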
#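 FUS-expressing yeast, raffinose-pregrown, induced in 2% galactose minimal medium at OD 0.005; compounds in a dilution series, 24hr at 30C. Growth restoration read as absorbance at 600 nm. CP55940 positive control, DMSO negative.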
# * marks the source's active call; other numbers are inactive results; i = inactive; ? = inconclusive; nt = no result given; [ ] = remark or other dose. Calls follow the shape of the dose curve; as a rule, active = well fitted curve in the direction sought with a large enough effect; inconclusive = small, poorly fitted or top-dose-only effect, or another doubt; inactive = no such curve, though single readings can be large; an effect the other way counts as inactive or inconclusive. Potency is read from the fitted curve at half-maximal effect.
SMILES,Abeta yeast res,TDP-43 yeast inh,aSyn yeast inh,Mito fusion yeast,FUS yeast rescue
O=C(Cn1ncc2c1-c1ccccc1OC2)Nc1nc2ccccc2s1,i,14µM*,-8%,4%,i
CCN(CC)C(=O)CC[C@H]1CC[C@]2(CCCN(Cc3ccc(OC)cc3)C2)O1,nt,nt,nt,nt,i
Cc1ccc(-c2nn(C)c(=O)c3ccccc23)cc1S(=O)(=O)NCCCN(C)C,i,12%,nt,nt,i
O=C(CSc1ncnc2sc3c(c12)CCCC3)c1ccco1,i,10µM*,5%,21%,i
Cc1ccc(C2OC34CCCCCC3C(C#N)(C(=N)O4)C2(C#N)C#N)cc1 (stereo not given),i,1.3µM*,-30%,2%,i
S=c1[nH]c2ccccc2n2cccc12,11µM*,13µM*,0%,-26%,i
CCN(CC)CCNC(=O)c1ccc(NC(=O)c2cccc(S(=O)(=O)N(C)C3CCCCC3)c2)cc1,i,10%,-4%,nt,i
O=C(Nc1nc(-c2cccs2)c(C(=O)C(F)(F)F)s1)c1ccco1,i,14µM*,6%,23%,i
COc1cccc(N2CCN(c3ncnc4c3nc3n4CCCCC3)CC2)c1,i,18µM*,nt,nt,?
CC1CC(C)CN(c2nc(N(C)c3ccccc3)nc(N)c2[N+](=O)[O-])C1 (stereo not given),i,18µM*,16%,-4%,i
CCCN1CNc2c(c(=O)[nH]c(=S)n2CCc2ccc(OCC)c(OCC)c2)C1,nt,nt,-4%,nt,nt
C=CCOC(=O)N[C@H](c1ccc2ccccc2c1)[C@H](C)/C=C/CC(=O)OC,nt,nt,nt,nt,i
CCCNC(=O)C1(S(=O)(=O)c2ccccc2)CC=CC1,i,15%,-8%,1%,i
CCc1cc(C(=O)Nc2ccc(C)cc2Br)cs1,i,13µM*,-1%,15%,i
CCOC(=O)c1cc(S(=O)(=O)N2CCN(c3ccccc3F)CC2)[nH]n1,i,?,nt,nt,i
CCOc1ccc(OCCn2c(=S)[nH]c3ccccc32)cc1,?,17%,0%,4%,?
COc1cc(C(C(=O)NC2CCCCC2)N(C(=O)Cc2c[nH]c3ccccc23)c2ccccc2C)cc(OC)c1OC (stereo not given),i,14%,4%,-3%,22µM*
O=C(Nc1ccc2oc(-c3cccc(Cl)c3Cl)nc2c1)c1cccc(Br)c1,i,7%,nt,nt,i
N/C(Cc1ccc(Cl)cc1)=N\OC(=O)c1ccc2ccccc2c1,i,6.3µM*,-58%,-24%,i
O=C(Nc1cccc(/C=C/c2ccccn2)c1)c1ccc(-n2cncn2)cc1,i,14%,0%,nt,i
O=C(NC1CCCC1)c1ccccc1OCc1ccccc1,i,20µM*,6%,?,i
CCCCNC(=O)NCCCN1CCN(c2ccc(F)cc2)CC1,nt,nt,nt,nt,i
CCOc1ccc2nc(N(Cc3cccnc3)C(=O)c3cccs3)sc2c1,i,14µM*,nt,nt,i
O=C(Cc1cccs1)NNC(=S)NC(=O)c1ccccc1,?,22µM*,?,3%,nt
Cc1cc(C)c2c(CC(=O)NN(C)C)coc2c1,i,-18%,-6%,2%,i
COC(=O)c1ccccc1NC(=O)CCC(=O)N1CC(C)Oc2ccc(C)cc21 (stereo not given),i,18µM*,3%,1%,i
CC1=NNC(=O)C1CC(=O)N/N=C/C(Br)=C/c1ccccc1 (stereo not given),i,14µM*,13%,-10%,i
COc1cc(C(=O)Nc2ccc(Cl)c(C(F)(F)F)c2)cc(OC)c1OC,i,18µM*,?,?,i
